Screening data deposited in PubChem BioAssay by several laboratories.
GDH-TPI counter-1: GDH-TPI coupling enzyme inhibitors, primary screen, artefact control for M. tuberculosis FBA inhibitor project, biochemical, absorbance, full deck; hit rate 1.2% among 360,000; GDH-TPI coupled enzyme counterscreen, NADH absorbance; inhibition, % at 4.8 µM; in the data active means inhibition above about 30%;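 further: 0% = DMSO wells and 100% = wells lacking the enzyme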
RecA splice inh: Mtb RecA intein splicing inhibitors, primary screen, biochemical, fluorescence, HTS; Protein RecA (Mycobacterium tuberculosis (strain ATCC 25618 / H37Rv)), P9WHJ3; cell-free RecA intein splicing; inhibition, % (test concentration not listed); hit rate 0.75% among 290,000; in the data active means inhibition above about 30%;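 further: 0% = vehicle wells and 100% = reference inhibitor control wells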
CCHFV vOTU inh: CCHFV vOTU protease inhibitors, primary screen, biochemical, Pep-AMC substrate, fluorescence; Crimean-Congo hemorrhagic fever virus L polyprotein viral ovarian tumor (vOTU) protease …; inhibition, % at 11.5 µM; hit rate 0.55% among 370,000; in the data active means inhibition above about 30%; further: 0% = vehicle wells with enzyme and 100% = no enzyme wells
Mtb bLac sens: beta-lactam sensitization of Mtb H37Rv, H37Rv; M. tuberculosis H37Rv growth with meropenem, percent inhibition; inhibition, % at 25 µM; hit rate 0.27% among 330,000; call rule not given here;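 further: growth measured after seven days incubation then overnight dye step; 0% = bacteria only wells and 100% = bacteria with antibiotic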
Mtb FBA inh: Mtb FBA enzyme inhibitors, primary screen, biochemical, fluorescence, strain H37Rv | purified M. tuberculosis FBA, fluorescence read-out | hit rate 2.3% among 360,000 | AID 588726, 2011 | inhibition, % at 1 µM;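 further: 0% = vehicle and 100% = reference inhibitor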
Target sequence (P9WQA3 whole entry, looked up): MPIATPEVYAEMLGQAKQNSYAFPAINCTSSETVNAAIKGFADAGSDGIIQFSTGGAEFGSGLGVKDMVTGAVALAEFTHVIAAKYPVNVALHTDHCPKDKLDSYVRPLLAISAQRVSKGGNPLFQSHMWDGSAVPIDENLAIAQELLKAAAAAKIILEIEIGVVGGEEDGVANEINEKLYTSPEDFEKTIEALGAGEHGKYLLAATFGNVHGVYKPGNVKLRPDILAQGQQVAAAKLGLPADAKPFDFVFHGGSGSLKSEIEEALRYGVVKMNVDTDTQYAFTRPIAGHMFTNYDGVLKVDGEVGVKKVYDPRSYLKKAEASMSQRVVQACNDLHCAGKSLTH
Mtb FBA confirm: M. tuberculosis aldolase blockers, biochemical, fluorescence, strain H37Rv, confirmation; shares compounds with Mtb FBA inh; purified M. tuberculosis FBA, fluorescence read-out; inhibition, % at 1 µM; hit rate 78% among 5,600;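 further: 0% = vehicle wells and 100% = reference inhibitor wells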
GDH-TPI counter-2: GDH-TPI coupling enzyme inhibitors, artefact control for M. tuberculosis FBA inhibitor project, biochemical, fluorescence, high throughput | GDH-TPI coupled enzyme counterscreen | inhibition, % at 1 µM | hit rate 81% among 5,600 | shares compounds with Mtb FBA inh | AID 652141, 2013; in the data active means inhibition above about 10%
Active calls of the source: *; i = inactive; ? = inconclusive; nt = no result given; + = active, no number. The list is not random: actives were taken first. Their share in the collection is about 4.2%. Unless noted, no stated cut-off is given here; in the data, active means inhibition above about 27%; inactive means the rest.

SMILES	GDH-TPI counter-1	RecA splice inh	CCHFV vOTU inh	Mtb bLac sens	Mtb FBA inh	Mtb FBA confirm	GDH-TPI counter-2
COc1ccc(OC)c(/C=C/C(=O)Nc2cccc(S(=O)(=O)N3CCCC3)c2)c1	8	-21	-23	-8	30*	49*	43*
c1ccc2c(c1)nc(N1CCOCC1)c1c3ccccc3[nH]c21	-1	1	-31	94	31*	62*	63*
CCC(C)NC(=O)CSc1nc2c(sc(=S)n2Cc2ccco2)c(=O)n1-c1ccccc1 (stereo unspecified)	20	2	-5	7	0	nt	nt
O=C(CCc1ccccc1)Nc1cccnc1	-5	-4	-12	6	0	nt	nt
CCOC(=O)Cn1c(-c2ccc(Cl)nc2)nc2ccccc21	11	nt	0	66	43*	122*	106*
COc1ccc(S(=O)(=O)Cc2ccc(C(=O)NCc3ccco3)o2)cc1	1	2	4	-6	0	nt	nt
O=C(NN1CCOCC1)c1cc(-c2cccs2)nc2ccccc12	20	-3	-64	5	51*	36*	21*
Cc1ccccc1CN1CCCCC(NC(=O)c2cccc(C(F)(F)F)c2)C1=O (stereo unspecified)	nt	nt	9	nt	nt	nt	nt
CC(=O)OC[C@H]1O[C@@H](Sc2cccc3cccnc23)[C@H](OC(C)=O)[C@@H](OC(C)=O)[C@H]1OC(C)=O	-1	-1	-14	-10	35*	67*	83*
Cc1ccc2c(n1)sc1c(-c3ccccc3)c(C#N)c(N)nc12	20	-11	-17	0	69*	163*	168*
CCCn1nc2cc(C(=O)NCc3ccc(OC)cc3)ccc2c1OCC	3	1	-22	-2	48*	60*	32*
Cc1ccc(-c2cc(C(=O)NN=Cc3cc(Br)ccc3O)[nH]n2)cc1C	nt	nt	6	nt	nt	nt	nt
CCOC(=O)C(=CN=C(N)Nc1nc2ccccc2o1)C(=O)OCC	16	7	-3	85	32*	29*	23*
Cc1ccc(-c2cccc3[nH]cc(C)c23)s1	nt	nt	0	nt	nt	nt	nt
COc1ccc(CCNC(=O)c2ccc3c(c2)ncn3C2CCCCC2)cc1	nt	nt	5	nt	nt	nt	nt
COc1cc2c(cc1OC)CN(CC(=O)Nc1ccccc1C#N)CC2	1	0	-9	-3	65*	156*	176*
CN(C)C(CNC(=O)c1cc(-c2ccco2)nc2ccccc12)c1ccccc1 (stereo unspecified)	10	nt	-110	-17	38*	9	-4
CN(C)c1cccc(C(=O)OCc2cc(=O)oc3cc(O)ccc23)c1	12	-22	-19	-3	55*	+	+
COC(=O)c1cn(-c2ccccc2)nc1-c1ccccc1	-8	2	13	0	36*	73*	56*
O=c1[nH]c2ccccc2c(O)c1-c1ccccc1	22	nt	-3	-5	7	nt	nt
Cc1cc(=O)oc2cc(OCC(=O)N3CCOCC3)c(Cl)cc12	17	nt	-130	-7	109*	+	+
CCCN(CC(=O)Nc1ccccc1C)C(=O)CCCOc1ccc(Br)cc1	-3	nt	-3	5	38*	-2	-4
Cc1c(-c2ccccc2)nc2ccccc2c1C(=O)Oc1ccc([N+](=O)[O-])cc1	13	6	6	22	0	nt	nt
COc1ccccc1N1CCN(C(=O)c2cc3c(=O)n4ccccc4nc3s2)CC1	21	nt	-16	17	9	nt	nt
O=c1[nH]c2c(=O)[nH]cnc2nc1-c1ccccc1	3	i	-77	-6	74*	56*	42*
SMILES	GDH-TPI counter-1	RecA splice inh	CCHFV vOTU inh	Mtb bLac sens	Mtb FBA inh	Mtb FBA confirm	GDH-TPI counter-2
O=C1c2cccc(O)c2C(=O)c2c(O)cccc21	nt	13	nt	73	nt	nt	nt
Cc1c(OCC(=O)N2CCC(C(N)=O)CC2)ccc2c1oc(=O)c1ccccc12	15	2	-24	-2	28*	130*	101*
CCC(C)n1c(=N)c(C#N)cc2c(=O)n3ccccc3nc21 (stereo unspecified)	-2	-355	-15	-6	16	nt	nt
Nc1nc(-c2ccccc2)cn1N	3	-10	6	-5	2	nt	nt
CC(=O)OC[C@H]1O[C@@H](Sc2cccc3cccnc23)[C@H](OC(C)=O)[C@@H](OC(C)=O)[C@@H]1OC(C)=O	10	0	-26	?	28*	57*	60*
Cc1c(C)c2ccc(OCC(=O)N3C[C@H]4C[C@@H](C3)c3cccc(=O)n3C4)cc2oc1=O	23	1	-6	-1	60*	-8	-6
Cc1cccn2c(=O)c3cc(C(=O)N4CCC5(CC4)OCCO5)n(C)c3nc12	4	-5	-33	-1	6	nt	nt
CCCCCCSc1cccc(-c2nc3cc(C)ccn3c2NCc2ccccc2)c1	19	9	1	-2	28*	122*	104*
Nc1c(-c2ccccc2)n[nH]c1-c1ccccc1	2	-1	0	6	40*	72*	50*
c1ccc2c(NCC3CCCO3)nc(N3CCOCC3)nc2c1 (stereo unspecified)	14	nt	-64	-6	64*	176*	132*
Cc1cc(NC(=O)CCCS(=O)(=O)c2nc(-c3cccs3)cc(C(F)(F)F)n2)no1	39*	15	24	90	52*	68*	52*
CC(C)NC(=O)OC[C@H]1O[C@H](C#Cc2ccc(C(C)(C)C)cc2)C=C[C@H]1O	nt	nt	8	nt	nt	nt	nt
Nc1nc2sc3c(c2cc1C(=O)N1CCOCC1)CCCC3	1	-2	-40	-4	32*	56*	54*
COc1ccc(/C=N/N=C2/NC(=O)C(CC(=O)NC(N)=O)S2)cc1 (stereo unspecified)	26	-1	16	-4	1	nt	nt
CC(=O)CC[C@H]1CC[C@]2(CCCN(C(=O)C3CCCC3)C2)O1	nt	nt	-2	nt	nt	nt	nt
Nc1ccc(-c2cc(-c3ccc(N)cc3)nc(-c3ccccc3)n2)cc1	18	-2	-14	2	39*	54*	28*
